PNC inhibitor: High Content Assay for Compounds that inhibit the Assembly of the Perinucleolar Compartment; activity change (PNC), negative = inhibition, % at 10 µM; PC3M PTB-GFP, PNC prevalence imaging, 16 h; hits give low values; AID 2417, 2010; 140,000 compounds, 3.1% hits;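 active = readout at or below -70, meaning at least 70% loss of cells showing the perinucleolar compartment, a nuclear body marking cancer cells; inconclusive = readout between -30 and a set limit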;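 also: plate controls were DMSO wells for no effect and camptothecin positive control wells for full effect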
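Compounds are pinned in duplicate onto adhered PC3M cells stably expressing GFP-tagged PTB and incubated 16 h at 37 C. Cells are then fixed, nuclei stained with Hoechst, and PNC-positive cells counted.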
HttQ103 aggreg: qHTS Multiplex Assay to Identify Dual Action Probes in a Cell Model of Huntington: Aggregate Formation (GFP); Potency, µM (series often up to 46.1 µM), without a hit: at the highest dose activity change, negative = inhibition, actives largely listed as inhibitors; 220,000 compounds, 1.1% hits; PC12 HttQ103-GFP aggregates, Acumen cytometry, 40 h; also: potency is read from the fitted curve at half-maximal effect; % is scaled to controls: 0 for no effect and ±100 for the full control effect; nearly all actives have a fitted effect of over 60% in size
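Ecdysone-promoter PC12 model expressing HTT exon 1 Q103 fused to GFP, induced by tebufenozide at 100 nM final. Compounds titrated; aggregates sized 1–25 µm scored on a 488 nm laser cytometer.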
ALOX12 inhib: qHTS Assay for Inhibitors of 12-hLO (12-human lipoxygenase). Polyunsaturated fatty acid lipoxygenase ALOX12 (Homo sapiens), P18054. Potency, µM (titrated, usually from 57.1 µM), inactives show top-dose activity change, negative = inhibition, hits mostly inhibitors. AID 1452, 2008. 150,000 compounds, 0.12% hits. purified 12-hLO, xylenol orange hydroperoxide absorbance; also: potency is read from the fitted curve at half-maximal effect; % is scaled to controls: 0 for no effect and ±100 for the full control effect; nearly all actives have a fitted effect of over 55% in size
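Lipoxygenase turnover measured by absorbance at 573 and 405 nm after Fe-XO development. Human 12hLO 150 nM, arachidonate 40 uM, pH 7.0 Hepes buffer with detergent; 15 min compound preincubation, 30 min reaction.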
NPSR antagonist: qHTS Assay for Antagonists of the Neuropeptide S Receptor: cAMP Signal Transduction | CHO-NPSR cells, cAMP TR-FRET, antagonist mode | Q6W5P4 | 220,000 compounds, 1% hits | Potency, µM (titrated, usually from 38.3 µM), for inactives: at the highest dose activity change, negative = inhibition, hits mostly inhibitors; also: potency is read from the fitted curve at half-maximal effect; % is scaled to controls: 0 for no effect and ±100 for the full control effect; nearly all actives have a fitted effect of over 50% in size
Target sequence (Q6W5P4 whole entry, looked up): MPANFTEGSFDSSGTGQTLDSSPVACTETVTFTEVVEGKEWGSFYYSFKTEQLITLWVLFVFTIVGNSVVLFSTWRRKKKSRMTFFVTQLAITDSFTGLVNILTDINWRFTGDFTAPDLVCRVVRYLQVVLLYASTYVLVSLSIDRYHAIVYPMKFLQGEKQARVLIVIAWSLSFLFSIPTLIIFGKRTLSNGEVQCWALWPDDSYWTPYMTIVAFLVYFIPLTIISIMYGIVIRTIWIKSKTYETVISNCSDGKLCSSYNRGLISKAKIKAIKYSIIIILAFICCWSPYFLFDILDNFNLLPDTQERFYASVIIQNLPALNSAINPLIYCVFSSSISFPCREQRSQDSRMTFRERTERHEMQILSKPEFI
HTT ATP protect: qHTS Multiplex Assay to Identify Dual Action Probes in a Cell Model of Huntington: Cytoprotection (ATP) | PC12 HTT-Q103 induced, cytoprotection, ATP luminescence, 40 h | AID 1471, 2008 | 230,000 compounds, 0.14% hits | Potency, µM (doses to about 56.4 µM), inactives show cytoprotection (ATP increase), actives largely listed as activators; also: potency is read from the fitted curve at half-maximal effect; % of control where 0% means no effect; nearly all actives have a fitted effect of over 45% in size
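Huntington model: PC12 line, ecdysone-inducible HTTQ103 exon1–GFP, tebufenozide 100 nM. Test articles in a dose series. Endpoint luminescence from cellular ATP.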
IMPase cell inh: qHTS Assay for Identifying the Cell-Membrane Permeable IMPase Inhibitors; 120,000 tested, under 10 active; CHO-M1 cells, IP1 accumulation, HTRF TR-FRET ratio; inhibition (IP1 accumulation), % at 46.1 µM; active = well fitted curve in the direction sought with a large enough effect in the signal ratio, not every such curve was filed as active; inconclusive = small, poorly fitted or top-dose-only effect, or a change in a side signal; inactive = no such curve, though single readings can be large or run the other way; the % refers to the signal ratio;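 also: cells stimulated with carbachol in lithium chloride buffer; plate controls were DMSO basal wells for no effect and reference inhibitor wells for full effect; higher means more IMPase inhibition seen as more IP1 and lower FRET ratio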
Target sequence (P97697 whole entry, looked up): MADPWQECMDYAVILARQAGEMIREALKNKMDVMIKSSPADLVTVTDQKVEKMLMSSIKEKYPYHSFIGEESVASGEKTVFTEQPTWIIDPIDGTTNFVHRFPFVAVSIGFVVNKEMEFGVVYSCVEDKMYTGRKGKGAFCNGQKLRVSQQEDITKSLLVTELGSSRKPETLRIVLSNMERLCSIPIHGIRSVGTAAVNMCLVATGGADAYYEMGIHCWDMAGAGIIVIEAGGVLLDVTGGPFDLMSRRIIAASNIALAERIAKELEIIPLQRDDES
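Measured: the HTRF emission ratio (665/620 nm) plus the 620 nm donor channel, each fitted to the Hill equation to give AC50. Cells were CHO-M1 given compounds up to 46 uM and a 30 min carbachol stimulation at 37C.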
Active calls of the source: *; ? = inconclusive; / = not tested or not shown; [ ] = dose if it differs, or a comment. An excerpt weighted towards active compounds, which were near 3.3% of everything screened. Unless noted, calls follow the shape of the dose curve; as a rule, active = well fitted curve in the direction sought with a large enough effect; inconclusive = small, poorly fitted or top-dose-only effect, or another doubt; inactive = no such curve, though single readings can be large; an effect the other way counts as inactive or inconclusive.

SMILES	PNC inhibitor	HttQ103 aggreg	ALOX12 inhib	NPSR antagonist	HTT ATP protect	IMPase cell inh
COc1cc2c(cc1OC)C1=C(C#N)CCC(=O)N1CC2	-100*	0%	1%	-1%[46.1 µM]	-14%[0.074 µM]	0
Cc1ccc(Oc2nc3c(c(=O)n(C)c(=O)n3C)n2C)cc1C	/	?	/	-11%	-37%	/
COc1ccc(NC(=O)c2cc(-c3ccc(O)cc3)on2)cc1OC	/	/	/	/	-8%	/
O=c1c2cn[nH]c2nc(SCc2ccccc2F)n1-c1ccc(Br)cc1	71	13µM*	-5%	-48%	/	/
COc1ccc(/C(C)=N\NS(C)(=O)=O)c(OC)c1	-84*	-4%	3%	9%	/	/
COc1ccc(Br)cc1C(=O)N/N=C/c1ccc2c(c1)n(C)c(=O)n2C	-82*	5%	1%	-31%	/	/
O=C(CSc1oc(-c2ccc(F)cc2)nc1S(=O)(=O)c1ccc(F)cc1)NCC1CCCO1 (stereo not drawn)	246	-3%	5%	-7%[46.1 µM]	-3%[10 µM]	6
O=C(O)c1ccc(N=NNc2cccc([N+](=O)[O-])c2)cc1	/	5%	/	-23%	-44%	/
CC1CCC(C(C)C)C(OP(=O)(c2ccccc2)C(O)c2ccncc2)C1 (stereo not drawn)	/	-1%	/	-11%	-18%	/
Oc1c(CN2CCN(c3ccccc3)CC2)cc(Br)c2cccnc12	/	-2%[9.22 µM]	-20%[11.4 µM]	7.9µM*	-1%[10 µM]	/
O=C(NNC1=C(C(=O)C(F)(F)F)CCC1)c1ccc(Br)cc1	?	11µM*	-3%	-14%[46.1 µM]	-58%	6
COc1ccc2c(c1)O[C@@H](c1cccc(C(F)(F)F)c1)[C@H](OC(=O)NS(=O)(=O)c1ccc(C)cc1)C2=O	/	/	/	/	-69%	/
NC1(C(=O)O)C[C@H](C(=O)O)[C@H](C(=O)O)C1 (stereo partly drawn)	/	/	-6%	/	?	10
O=S(=O)(NCc1ccncc1)c1ccc(Br)s1	18	2.5µM*	-5%	1%[46.1 µM]	-27%[0.074 µM]	11
CCOC(=O)N1CCC(NC(=O)C2CCCN(S(=O)(=O)c3ccc4c(c3)oc(=O)n4C)C2)CC1 (stereo not drawn)	-90*	12%	-1%	-4%[46.1 µM]	-4%	1
Cc1cc(O)c(/C=N/OCc2ccc(Cl)cc2Cl)c(=O)o1	/	-19%	/	0%	/	/
COc1cccc(C(=O)Nc2cc(-c3cn4cccnc4n3)ccc2C)c1	/	7%	/	17%	-31%	/
COc1cc2c(cc1OC)C1(CCCC1)C(N)=C2C#N	-100*	?	?	-11%[46.1 µM]	6%[10 µM]	8
C/C(=C1/C(=O)N(c2ccc([N+](=O)[O-])cc2)N=C1c1ccccc1)N(C)C	10	13µM*	-16%	-10%[46.1 µM]	-38%	5
CCCCC/C=C\C=C\[C@H](O)CCCCCCCC(=O)O	/	/	/	/	17%	/
CNC(=O)c1cc2c(cn1)[nH]c1ccccc12	/	/	-1%	-12%[46.1 µM]	-103%	-6
COc1ccccc1CN1CCC2(CC1)CCN(C(=O)c1cccc(F)c1)CC2	/	/	0%	/	-37%	/
COc1cccc2c1C(CO)N1C(C#N)C3CC(C(=O)O)C(C1C2)N3C (stereo not drawn)	/	1.1µM*	/	-6%	-55%[10 µM]	/
C(=C\c1ccncc1)/c1ccncc1	/	0%[9.22 µM]	/	-1%[7.67 µM]	1%[10 µM]	/
COc1ccc(-c2[nH]ncc2CN(CC2CCC(=O)N2)C(C)C)cc1F (stereo not drawn)	/	16%[9.22 µM]	/	6%	1%[10 µM]	/
SMILES	PNC inhibitor	HttQ103 aggreg	ALOX12 inhib	NPSR antagonist	HTT ATP protect	IMPase cell inh
CC(C1CCCC(=O)C1)[N+](=O)[O-] (stereo not drawn)	/	/	/	/	18%	/
Cc1cc(C)cc(CC(Cc2nc3ccccc3[nH]2)c2nc3ccccc3[nH]2)c1 (stereo not drawn)	?	22µM*	-25%	?	-11%[10 µM]	4
Cc1ccccc1OCc1nc(-c2ccc(NC(=O)c3ccco3)cc2)no1	-100*	14%	7%	-14%[46.1 µM]	34%[10 µM]	-3
COc1ccccc1N(CC(=O)Nc1ccc(C)c(Cl)c1)S(=O)(=O)c1ccc(C)cc1	/	/	/	/	/	13
Brc1ccc(C2NCCS2)cc1 (stereo not drawn)	/	-4%	/	19%	-6%	/
Cc1cccc(Nc2ncnc3nc[nH]c23)c1	36	13µM*	1%	3%[46.1 µM]	-18%[10 µM]	-17
Cc1ccc(-n2nnnc2Sc2ccc(S(=O)(=O)NCCN(C)C)cc2[N+](=O)[O-])cc1	22	22µM*	0%	14%	-52%[10 µM]	/
CS(=O)(=O)c1ccc(N2CCOCC2)c(S(C)(=O)=O)c1	-107*	-6%	5%	-6%[46.1 µM]	?	15
C#CC[N+](C)(C)CCCCCCCC	?	8.9µM*	3%	27%	-12%[10 µM]	/
Cc1cccc(CSc2cccc3cccnc23)c1	43	?	0%	3.2µM*	-24%	-1
CCSc1nnc(NC(=O)CSc2nc3c(c(=O)n2CC)SC(C)C3)s1 (stereo not drawn)	-19	13µM*	-4%	-5%[46.1 µM]	-24%	2
O=C(COc1ccc(S(=O)(=O)N2CCCC2)cc1Cl)NCc1ccc2c(c1)OCO2	-107*	11%	-6%	-1%[46.1 µM]	7%	21
CCCn1c(O)c(N=NC(=O)c2ccco2)c2ccccc21	15	-9%	0%	-24%	24%[10 µM]	/
C/C=C/C=C/C(=O)Nc1nccs1	-116*	-19%	-5%	12%	21%[10 µM]	/
COc1cccc(Cn2c(=O)c(C)nc3cnc(Oc4cccc(Cl)c4)nc32)c1	/	/	-7%	/	-101%	/
CC(C)NC(=O)/C(C#N)=C/c1ccc(N(C)C)o1	/	-9%[9.22 µM]	/	13µM*	19%[10 µM]	/
N[C@@H](CSS(=O)(=O)O)C(=O)O	/	/	-1%	/	1%	-3
O=S(=O)(c1ccc(Cl)s1)N1CCN(C/C=C/c2ccccc2)CC1	?	35µM*	?	-18%[46.1 µM]	-5%[10 µM]	-2
C#CC1(O)CC(C)N(C)C(C)C1 (stereo not drawn)	-91*	-4%	3%	-9%[46.1 µM]	-1%[10 µM]	0
CCOC(=O)c1c(NC(=O)C2C3C=CC(C3)C2C(=O)O)sc2c1CC(C)CC2 (stereo not drawn)	/	9%[9.22 µM]	/	-28%	-24%	/
CCOc1cc(CNCCSc2nnnn2C)cc(Br)c1OCc1ccccc1F	6	-25%	1%	?	-30%	-1

Source: PubChem BioAssay
